Bioassay records: PubChem BioAssay, several laboratories
ADAM17 inh – ADAM17 inhibitors, primary screen, biochemical, QFRET. recombinant ADAM17, EDANS/DABCYL FRET peptide cleavage. inhibition, % at 6.95 µM. AID 720648, 2013. actives 0.83% (n = 370,000);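 active = inhibition above the mean of compounds lying between control limits plus 3 SD, set per campaign, cut at about 8.5% in these data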;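 also: 0% = DMSO-only wells as the low control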
KLK7 zymogen act – proKLK7 zymogen activators, primary screen, biochemical, fluorescence intensity; actives 0.9% (n = 370,000); AID 652039, 2013; Kallikrein-7 (Homo sapiens), P49862; activation, % at 7 µM; purified proKLK7, EDANS-DABCYL substrate fluorescence; 100% is mature enzyme control, 0% vehicle;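 active = activation above the mean of all tested compounds plus 3 SD, computed per campaign excluding outliers beyond control limits, cut at about 13% in these data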
Target sequence (P49862 whole entry, looked up): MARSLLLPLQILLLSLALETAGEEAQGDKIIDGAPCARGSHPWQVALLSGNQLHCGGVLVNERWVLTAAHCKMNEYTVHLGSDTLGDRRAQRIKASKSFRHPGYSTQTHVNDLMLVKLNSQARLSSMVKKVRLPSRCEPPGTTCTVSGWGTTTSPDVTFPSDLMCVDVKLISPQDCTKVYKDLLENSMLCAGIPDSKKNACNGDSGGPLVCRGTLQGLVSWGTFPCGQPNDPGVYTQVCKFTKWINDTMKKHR
GC-A act – GC-A stimulated cGMP production enhancers – HEK293 GC-A cells, cGMP TR-FRET, EC30 ANP, primary screen. Atrial natriuretic peptide receptor 1 (Homo sapiens), P16066. 0% at EC30 ANP, 100% saturating ANP. activation, % at 10 µM. actives 0.14% (n = 370,000); in the data active = activation above about 40%
NPR2 activator – human GC-B receptor activators, primary screen, HEK293 GC-B cells, cGMP TR-FRET, EC30 CNP. Atrial natriuretic peptide receptor 2 (Homo sapiens), P20594. 0% at EC30 CNP, 100% saturating CNP. activation, % at 10 µM. actives 0.11% (n = 370,000);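 active = activation at 10 µM reaching about 35% in either raw or pattern-adjusted values, limit read from the data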
ADAM10 inh – human ADAM10 inhibitors, primary screen, biochemical, QFRET, HTS; recombinant ADAM10, EDANS/DABCYL FRET peptide cleavage, 3 h; actives 0.62% (n = 370,000); Disintegrin and metalloproteinase domain-containing protein 10 (Homo sapiens), O14672; inhibition, % at 7 µM;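 active = inhibition above a per-campaign cutoff equal to the mean of compounds falling between control-based bounds plus 3 SD, cut at about 20% in these data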;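 also: 0% = DMSO wells while the 100% control is not disclosed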
KLK7 act conf – proKLK7 zymogen activators, confirmation, biochemical, fluorescence intensity, triplicate; purified proKLK7, EDANS-DABCYL substrate fluorescence; scaled: vehicle 0, mature enzyme 100; actives 68% (n = 3,200); activation, % at 7 µM; shares compounds with KLK7 zymogen act;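 active = activation, as change over the incubation, above the mean of all tested compounds plus 3 SD, cut at about 13% in these data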
EDANS interfere – EDANS-DABCYL substrate optical interference, artefact control for kallikrein-7 zymogen activator project, biochemical, fluorescence intensity, high throughput. no enzyme, 4 h; solvent 0%, active enzyme control 100%. shares compounds with KLK7 zymogen act. actives 80% (n = 3,200). activation, % at 7 µM. AID 686952, 2013;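 active = activation above the all-compound mean plus 3 SD, ignoring values outside control-based bounds, cut at about 4.8% in these data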;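 also: value is the 4 h activation minus the activation read at time zero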
An asterisk follows results filed as active; i = inactive; . = not tested or not shown. Only some compounds are listed: those with a hit (about 2.2% of all), similar ones and a draw of the others.

SMILES	ADAM17 inh	KLK7 zymogen act	GC-A act	NPR2 activator	ADAM10 inh	KLK7 act conf	EDANS interfere
Cc1ccc(-c2cc(C(=O)N3CC(C)OC(C)C3)c3ccccc3n2)o1 (configuration not stated)	i	46.2*	5.4	-0.5	i	64.8*	66.4*
O=C(c1ccc(C#Cc2ccccc2)cc1)N1CCC(O)CC1	-1.0	-0.5	10.0	-5.3	-0.6	.	.
COc1ccc(C2Nc3ccccc3C(=O)N2NS(=O)(=O)c2ccc(C)cc2)cc1OC (configuration not stated)	-209.9	31.2*	1.9	-1.2	i	7.7	7.1*
O=C(C1CCN(c2nc(-c3ccc(Br)cc3)cs2)CC1)N1CCNCC1	4.2	.	20.1	-18.7	14.4	.	.
CNC(C)C#Cc1ccc2oc3cccc(OC)c3c(=O)c2c1 (configuration not stated)	-135.2	34.1*	1.5	4.6	-412.9	7.6	12.1*
O=C(/C=C\c1ccccc1)Nc1nccs1	1.8	16.7*	-0.9	-3.3	3.0	5.2	1.8
COc1ccc(NC(=O)CN(C)CC(=O)NC(=O)NC2CCCCC2)cc1	1.4	-0.2	3.5	-3.0	-25.7	.	.
CCCCNC(=O)C1(C(=O)C2CC2)CC(C(=O)OCC)=NO1 (configuration not stated)	-0.1	0.3	1.6	0.1	-2.0	.	.
Cc1cccc(C(=O)Nc2c(-c3ccccc3)nc3ncccn23)c1	-77.5	9.0	1.6	4.7	-257.1	.	.
O=C(CC1C=CCC1)OCCN1CCN(C2CN(Cc3cn(Cc4ccccc4Cl)nn3)S(=O)(=O)C2)CC1 (configuration not stated)	-0.5	-0.3	0.8	1.1	8.6	.	.
O=C(c1ccc(F)cc1)c1cn[nH]c1-c1ccccc1O	-0.4	-0.1	-8.7	-5.0	2.3	.	.
O=C(c1ccco1)N1CCN(C(=O)c2cc3c(s2)-c2ccccc2OC3)CC1	i	22.9*	-0.6	-2.9	i	3.8	-67.5
CCCCCCCCN1C(=O)[C@@H](CC(=O)NCCC(C)C)C[C@@]2(C(=O)OC)C1=C[C@H](COCc1ccccc1)O[C@@H]2C	1.6	-0.1	0.7	-4.0	5.0	.	.
O=C(CCCCCN1C(=O)C2C3C=CC(C3)C2C1=O)Nc1ccc2ncccc2c1 (configuration not stated)	-19.5	2.0	3.1	-3.1	-60.9	.	.
COc1cc(/C=C/C(=O)c2ccc(O)cc2)ccc1OCC#N	4.2	15.8*	-4.8	-8.4	-18.4	3.0	4.2*
NC(=O)N/N=C/c1cc(Br)ccc1OC(=O)c1ccccc1	-9.4	16.5*	-5.7	0.1	-2.9	14.0*	12.8*
CN[C@H]1C[C@H]2c3[nH]c4cccc(-c5ccc6c(c5)OCO6)c4c3CCN2C[C@H]1[C@H](C)O	-14.5	-0.6	0.8	-13.0	-49.3	.	.
Cc1nc(Cl)c2c(n1)NC1=C(O2)C(=O)CCC1	-48.3	21.7*	6.1	-0.2	-136.9	18.2*	22.4*
C#CCOc1ccc(C2C3=C(CC(C)(C)CC3=O)N(CC(=O)O)C3=C2C(=O)CC(C)(C)C3)cc1	i	30.4*	4.9	2.7	i	68.1*	79.7*
C=C(C)C1CC=C(C)/C(=N\NC(=O)CNc2cccc3ccccc23)C1 (configuration not stated)	-116.2	24.9*	-2.3	-6.6	-352.5	6.2	6.8*
COC(=O)C1C(O)=C(C=Nc2cccc3ccccc23)C(=O)CC1(C)C (configuration not stated)	-82.9	33.8*	-3.8	-4.9	-220.9	24.7*	23.2*
CCOc1ccc(C2Nc3ccccc3NC3=C2C(=O)CC(C)(C)C3)cc1OC (configuration not stated)	-4.0	-1.6	1.8	-2.6	-5.2	.	.
CCN(CC)C(=O)CC[C@H]1CC[C@]2(CCCN(CC3CC3)C2)O1	3.6	0.4	2.3	4.6	-0.1	.	.
